Usually AC50 stands for the concentration at which the activity in the assay is half-maximal.

Values joined by “and” are separate entries in the source; they are usually repeats but may differ in a detail not shown here. Equal values may be shown once. Some structures have more than one record in an assay (separate samples or runs), and their calls can disagree. Active and inactive are the calls of the source. The calls were made as follows: active = hit-call score of the fitted dose curve at least 0.9, where 1 is the maximum; inactive = score below 0.9.

The nature of assay [1]: ATG_E_Box_CIS: Attagene CIS-FACTORIAL HepG2 Assay for human Enhancer Box (E-box) (AID 2282936). To be noted: HepG2 E-box cis-reporter transcription, actives raise or lower the signal. In a few lines:
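Measured 24 h post-dosing in HepG2 cells transfected with multiple cis-regulated reporter units, signal being reporter mRNA induction detected by fluorescent RT-PCR with capillary electrophoresis; gain or loss fitted against DMSO.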

The nature of assay [2]: ATG_M_61_CIS: Attagene CIS-FACTORIAL HepG2 Assay for M61 Transcription Factor (Internal Marker) (AID 2282937). To be noted: HepG2 Attagene CIS-FACTORIAL M61 internal marker reporter; actives raise or lower the signal. In a few lines:
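This endpoint serves as an internal background control within a multiplexed HepG2 cis-reporter panel. Cells are exposed for 24 h; reporter mRNA is amplified, fluorescently labelled and sized by capillary electrophoresis, with DMSO as negative control.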

Assay [3] can be described thus: ATG_EGR_CIS: Attagene CIS-FACTORIAL HepG2 Assay for human Early Growth Response 1 (EGR1) (AID 2282938). The settings on record: HepG2 Attagene CIS-FACTORIAL EGR reporter mRNA; actives raise or lower the signal. In a few lines: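 HepG2, transient MRTU transfection (cis promoters), 24 h compound. RNA → RT (oligo-dT) → PCR → 6-FAM labelling → HpaI cut → CE fluorescence. Bidirectional fit, DMSO baseline.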

Assay [4] is described as follows: ATG_M_19_CIS: Attagene CIS-FACTORIAL HepG2 Assay for M19 Transcription Factor (Internal Marker) (AID 2282939). The settings on record: HepG2 Attagene CIS-FACTORIAL M19 internal marker reporter; actives raise or lower the signal. In a few lines:
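Transfect HepG2 with MRTU reporter library → dose chemical, 24 h → isolate total RNA, reverse-transcribe with oligo(dT) → PCR, 6-FAM label, HpaI cut (2 h, 37 C) → capillary electrophoresis. Bidirectional fit vs DMSO.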

Assay [5] can be described thus: ATG_ERE_CIS: Attagene CIS-FACTORIAL HepG2 Assay for Estrogen Response Element (ERE) (AID 2282940). To be noted: HepG2 ERE cis-reporter, Attagene RNA transcript; actives raise or lower the signal. In short, it runs like this:
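Transient MRTU transfection of human HepG2; cis-element promoters; 24 h dosing; total RNA → RT (oligo dT) → PCR → 6-FAM primer extension → HpaI digest → CE fluorescence. Bidirectional fit, DMSO baseline.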

A short description of assay [6]: ATG_Ets_CIS: Attagene CIS-FACTORIAL HepG2 Assay for human Erythroblast Transformation Specific (ETS) (AID 2282941). The settings on record: HepG2 ETS cis-reporter transcription, actives raise or lower the signal. In a few lines: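 Multiplexed reporter transcript profiling: HepG2, 24 h treatment, total RNA to cDNA, PCR, 6-FAM labelling, HpaI cut, capillary electrophoresis. Gain- or loss-of-signal fitted against DMSO.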

Assay [7] deals with Hepatocyte nuclear factor 3-beta (Homo sapiens) (UniProt Q9Y261). Briefly: ATG_FoxA2_CIS: Attagene CIS-FACTORIAL HepG2 Assay for human Forkhead box A2 (FOXA2) (AID 2282942). To be noted: HepG2 cis-reporter transcription factor activity, 24 h; actives raise or lower the signal. In short, it runs like this: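 Cells: HepG2, transient multiplex reporter transfection. Exposure 24 h. Detection: reporter-specific RT-PCR, fluorescent labelling, restriction digest, capillary electrophoresis. Analysis: bidirectional curve fit, DMSO as negative control.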
Hepatocyte nuclear factor 3-beta (Homo sapiens), sequence (Q9Y261 whole entry, looked up): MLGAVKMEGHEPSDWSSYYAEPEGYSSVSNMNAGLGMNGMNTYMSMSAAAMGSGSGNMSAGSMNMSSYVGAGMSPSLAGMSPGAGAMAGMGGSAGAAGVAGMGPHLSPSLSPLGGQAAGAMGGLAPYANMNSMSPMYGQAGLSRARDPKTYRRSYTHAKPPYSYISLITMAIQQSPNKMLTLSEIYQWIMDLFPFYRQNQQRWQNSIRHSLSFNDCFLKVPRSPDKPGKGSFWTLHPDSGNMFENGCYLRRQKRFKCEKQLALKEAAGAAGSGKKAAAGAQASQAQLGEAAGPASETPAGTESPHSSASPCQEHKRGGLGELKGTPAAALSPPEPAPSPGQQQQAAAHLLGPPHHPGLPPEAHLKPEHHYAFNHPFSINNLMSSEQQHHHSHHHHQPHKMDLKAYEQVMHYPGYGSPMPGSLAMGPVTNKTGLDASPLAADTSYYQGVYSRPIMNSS

The nature of assay [8]: ATG_FoxO_CIS: Attagene CIS-FACTORIAL HepG2 Assay for human Forkhead box O (FoxO) (AID 2282943). To be noted: HepG2 Attagene cis-reporter, FoxO element, mRNA; actives raise or lower the signal. In a few lines: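 Values reflect reporter mRNA induction or loss in HepG2 cells 24 h post-dosing, fitted bidirectionally with DMSO as negative control and baseline. Detection used RT-PCR and fluorescence capillary electrophoresis.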

Assay [9] in a line: ATG_GATA_CIS: Attagene CIS-FACTORIAL HepG2 Assay for human GATA Binding Protein (AID 2282944). To be noted: HepG2 GATA cis-element reporter, Attagene multiplex mRNA; actives raise or lower the signal. In a few lines: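 Transient MRTU transfection, HepG2, 24 h compound exposure. Total RNA → oligo(dT) RT → PCR → 6-FAM primer extension → HpaI cut → CE. Bidirectional fit vs DMSO.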

The nature of assay [10]: ATG_GLI_CIS: Attagene CIS-FACTORIAL HepG2 Assay for human Zinc Finger Protein GLI1 (AID 2282945). The settings on record: HepG2, Attagene cis-factorial reporter mRNA, GLI element; actives raise or lower the signal. In short, it runs like this:
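HepG2 cells transiently transfected with cis-promoter multiplexed reporter units report endogenous transcription factor activity. After 24 h chemical exposure, reporter mRNA was quantified by RT-PCR, 6-FAM labelling, HpaI digestion and capillary electrophoresis, with bidirectional fitting against DMSO.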

Assay [11] can be described thus: ATG_GRE_CIS: Attagene CIS-FACTORIAL HepG2 Assay for human Glucocorticoid Response Elements (GRE) (AID 2282947). To be noted: HepG2 GRE cis-reporter, Attagene multiplex mRNA; actives raise or lower the signal. In a few lines: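 HepG2, transient cis-reporter transfection, 24 h. Reporter mRNA: RT-PCR then CE, fluorescence. Fit both directions vs DMSO.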
Assay [12] can be described thus: ATG_ISRE_CIS: Attagene CIS-FACTORIAL HepG2 Assay for human Interferon Regulatory Factor 1 (IRF1) binding to an Interferon-Stimulated Response Element (ISRE) (AID 2282948). To be noted: HepG2 ISRE cis-reporter (Attagene), mRNA transcription readout; actives raise or lower the signal. In short, it runs like this:
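Signal reflects induction or loss of ISRE-linked reporter mRNA in transiently transfected HepG2 cells after a 24 h treatment, detected by fluorescent RT-PCR fragments on capillary electrophoresis and normalised to DMSO.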

Assay [13] can be described thus: ATG_M_32_CIS: Attagene CIS-FACTORIAL HepG2 Assay for M32 Transcription Factor (Internal Marker) (AID 2282949).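 Also: background control marker of the multiplexed CIS panel rather than a real target.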 The settings on record: HepG2 Attagene cis-factorial M32 reporter, mRNA; actives raise or lower the signal. In a few lines: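 Using DMSO as baseline, bidirectional curve fits were applied to reporter mRNA signals. These came from transiently transfected HepG2 cells exposed for 24 h, with RNA analysed by RT-PCR, FAM primer extension, HpaI digestion and CE.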

Assay [14] in a line: ATG_M_06_CIS: Attagene CIS-FACTORIAL HepG2 Assay for M06 Transcription Factor (Internal Marker) (AID 2282950). The settings on record: HepG2 Attagene CIS-FACTORIAL M06 internal marker reporter; actives raise or lower the signal. In a few lines:
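Read-out is fluorescence of labelled reporter cDNA fragments resolved by capillary electrophoresis after RT-PCR. Cells: HepG2 carrying transfected cis-promoter reporter units, treated 24 h. Gain or loss of signal fitted relative to DMSO.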

Assay [15] has as its target Hepatocyte nuclear factor 6 (Homo sapiens) (UniProt Q9UBC0). The assay can be described thus: ATG_HNF6_CIS: Attagene CIS-FACTORIAL HepG2 Assay for human Hepatocyte Nuclear Factor 6 (HNF6) (AID 2282952). The settings on record: HepG2 Attagene cis-factorial HNF6 reporter transcription; actives raise or lower the signal. In short, it runs like this: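 Readout: fluorescent reporter-transcript fragments resolved by capillary electrophoresis after RT-PCR, reflecting endogenous factor activity in transfected HepG2. Exposure 24 h. Gain or loss of signal fitted bidirectionally against DMSO.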

The target in assay [16] is Heat shock factor protein 1 (Homo sapiens) (UniProt Q00613). The assay can be described thus: ATG_HSE_CIS: Attagene CIS-FACTORIAL HepG2 Assay for human Heat Shock Transcription Factor 1 (HSE) (AID 2282953). To be noted: HepG2 HSE cis-reporter, Attagene RNA transcription; actives raise or lower the signal. In a few lines: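 HepG2, transient MRTU transfection, cis-promoter reporters (endogenous TF activity). 24 h compound. RNA → oligo(dT) RT → PCR → 6-FAM primer extension → HpaI cut → CE. Bidirectional fit vs DMSO.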
Heat shock factor protein 1 (Homo sapiens), sequence (Q00613 whole entry, looked up): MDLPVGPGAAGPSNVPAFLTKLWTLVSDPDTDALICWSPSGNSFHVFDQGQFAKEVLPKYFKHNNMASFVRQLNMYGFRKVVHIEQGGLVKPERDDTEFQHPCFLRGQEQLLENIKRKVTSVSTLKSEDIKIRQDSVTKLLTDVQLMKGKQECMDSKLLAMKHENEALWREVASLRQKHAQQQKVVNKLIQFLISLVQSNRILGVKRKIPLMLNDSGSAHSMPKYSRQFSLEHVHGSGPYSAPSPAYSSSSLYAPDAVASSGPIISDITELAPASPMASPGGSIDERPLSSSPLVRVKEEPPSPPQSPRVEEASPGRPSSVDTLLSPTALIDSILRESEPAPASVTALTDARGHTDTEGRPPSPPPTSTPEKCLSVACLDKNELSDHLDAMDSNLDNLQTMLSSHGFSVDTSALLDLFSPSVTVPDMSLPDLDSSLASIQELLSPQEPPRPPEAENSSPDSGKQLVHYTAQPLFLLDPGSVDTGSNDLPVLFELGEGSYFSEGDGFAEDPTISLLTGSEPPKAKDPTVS

Assay [17] is described as follows: ATG_MRE_CIS: Attagene CIS-FACTORIAL HepG2 Assay for human Metal Responsive Element (MRE) (AID 2282954). To be noted: HepG2 MRE cis-reporter transcription, Attagene multiplex; actives raise or lower the signal. In short, it runs like this:
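Readout: capillary electrophoresis of 6-FAM-labelled, HpaI-digested RT-PCR reporter products. System: HepG2 cells carrying transient multiplexed cis reporters, dosed 24 h. Analysis: bidirectional fit, DMSO baseline.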

Assay [18] concerns the target Paired box protein Pax-6 (Homo sapiens) (UniProt P26367). The assay can be described thus: ATG_Pax6_CIS: Attagene CIS-FACTORIAL HepG2 Assay for human Paired Box 6 (PAX6) (AID 2282956). The settings on record: HepG2 CIS-FACTORIAL PAX6 reporter transcription, RNA readout; actives raise or lower the signal. In a few lines: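 Values derive from bidirectional curve fitting of reporter mRNA signal relative to DMSO. HepG2 cells bearing transfected cis-regulated MRTUs were exposed for 24 h; transcripts were read by RT-PCR and capillary electrophoresis.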

Assay [19] in a line: ATG_PBREM_CIS: Attagene CIS-FACTORIAL HepG2 Assay for human Phenobarbital-responsive Enhancer Module (PBREM) (AID 2282955). To be noted: HepG2 PBREM cis-reporter, Attagene multiplexed transcription; actives raise or lower the signal. In short, it runs like this:
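HepG2, transient MRTU transfection, 24 h dosing; RNA → oligo(dT) RT → PCR → 6-FAM extension → HpaI → CE. Bidirectional fit vs DMSO.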

Paired box protein Pax-6 (Homo sapiens), sequence (P26367 whole entry, looked up): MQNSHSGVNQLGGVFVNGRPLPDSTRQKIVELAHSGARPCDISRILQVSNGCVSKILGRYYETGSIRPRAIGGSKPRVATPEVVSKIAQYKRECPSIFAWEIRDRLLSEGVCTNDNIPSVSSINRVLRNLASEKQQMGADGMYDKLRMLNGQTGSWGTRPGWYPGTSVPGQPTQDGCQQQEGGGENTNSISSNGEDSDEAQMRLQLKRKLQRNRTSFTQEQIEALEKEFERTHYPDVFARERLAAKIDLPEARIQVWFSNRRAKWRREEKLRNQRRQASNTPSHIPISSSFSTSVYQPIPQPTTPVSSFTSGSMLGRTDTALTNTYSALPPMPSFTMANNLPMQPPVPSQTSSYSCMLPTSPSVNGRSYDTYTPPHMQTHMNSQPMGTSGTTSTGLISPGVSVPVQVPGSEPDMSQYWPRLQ
Hepatocyte nuclear factor 6 (Homo sapiens), sequence (Q9UBC0 whole entry, looked up, the tested form may be a part): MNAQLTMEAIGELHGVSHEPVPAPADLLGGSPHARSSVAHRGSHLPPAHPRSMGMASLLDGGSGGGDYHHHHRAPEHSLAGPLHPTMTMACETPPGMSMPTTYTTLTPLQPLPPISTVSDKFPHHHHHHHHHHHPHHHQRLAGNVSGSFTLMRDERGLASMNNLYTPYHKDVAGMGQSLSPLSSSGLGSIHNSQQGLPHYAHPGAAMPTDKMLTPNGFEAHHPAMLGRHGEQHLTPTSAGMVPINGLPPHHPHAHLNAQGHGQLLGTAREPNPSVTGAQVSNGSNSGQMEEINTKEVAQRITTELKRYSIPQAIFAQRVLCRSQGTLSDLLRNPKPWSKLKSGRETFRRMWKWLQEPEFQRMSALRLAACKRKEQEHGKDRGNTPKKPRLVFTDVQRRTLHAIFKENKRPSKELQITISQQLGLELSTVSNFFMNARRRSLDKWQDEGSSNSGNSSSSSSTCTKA

As for `Clc1ccc(C(Cl)(Cl)Cl)cc1`, the result in assay [1], in assay [2], in assay [3], in [4], in assay [5] and in assay [6] was inactive. Also, the call in assay [7], in assay [8], in [9], in assay [10], in [11] and in [12] was inactive. In addition, the compound was classed as inactive in assay [13], in [14], in [15], in [16], in assay [17] and in assay [18].
Consider `c1cc2ccc3cccc4ccc(c1)c2c34`, for which the outcome in assay [1], in [2], in [3], in assay [4], in assay [5] and in [6] was inactive. The compound was called inactive in assay [7], in assay [8], in assay [9], in assay [10], in assay [11] and in assay [12]. Also, the outcome in [13], in assay [14], in [15], in [16], in assay [17] and in assay [19] was inactive. In addition, the outcome in assay [18] was inactive.
For the compound `C[C@]12CCC(=O)C=C1CC[C@@H]1[C@@H]2CC[C@]2(C)C(=O)CC[C@@H]12`, the outcome in assay [1], in assay [2], in [3], in assay [4], in assay [6] and in assay [7] was inactive. For the same compound, the compound was classed as inactive in assay [8], in assay [9], in [10], in assay [12], in [13] and in [14]. In addition, the outcome in assay [15], in assay [16], in [17], in assay [19] and in assay [18] was inactive.
Consider `CCCN(CCC)N=O`, for which the outcome in assay [1], in assay [2], in [3], in assay [4], in [6] and in assay [7] was inactive. The compound was classed as inactive in [8], in [9], in [10], in [11], in assay [12] and in assay [13]. The outcome in assay [14], in assay [15], in assay [16], in assay [17], in [19] and in [18] was inactive. In assay [5], the AC50 is 46.4 µM (active).
For `C[C@]12CCC(=O)C=C1CC[C@@H]1[C@@H]2CC[C@@]2(C)[C@H]1CC[C@]2(C)O`, the outcome in assay [1], in [2], in assay [3], in [4], in assay [6] and in [7] was inactive. Also, the compound was called inactive in assay [8], in assay [9], in [10], in assay [11], in assay [12] and in assay [13]. The outcome in [14], in [15], in assay [16], in assay [17], in assay [19] and in [18] was inactive. Moreover, the AC50 in assay [17] is 132 µM (active) and 129 µM (active) and 79.4 µM (active).
Consider `Cc1cc(-c2ccc(N)c(C)c2)ccc1N`, for which the outcome in assay [1], in [2], in assay [3], in [4], in assay [6] and in assay [7] was inactive. The result in assay [8], in assay [9], in assay [10], in assay [12], in assay [13] and in [14] was inactive. Besides, the outcome in assay [15], in assay [16], in assay [17], in [19] and in assay [18] was inactive. Moreover, the AC50 in assay [5] was 14.6 µM (active) and 12.8 µM (active).

The record behind these values is PubChem BioAssay (EPA / NIEHS).
